PubChem BioAssay (Tox21)
Records with an inconclusive call do not appear. A call without a number means that no potency is given here. Calls of active or inactive are those of the source. Calls follow the shape of the dose curve; as a rule, active = well fitted activation curve with a large enough effect in the repeat runs; inconclusive = weak or mixed curves; inactive = flat fitted curve, though single readings scatter.

Experiment: A CellTox Green Cytotoxicity Assay to monitor cytotoxicity in HepG2 cells - 8 hour (AID 1224890); also: nearly all actives have a fitted effect of over 45% in size
Conditions: CellTox Green fluorescence; series mostly up to 76.8 µM
Text: National Center for Advancing Translational Sciences [NCATS]
NIH Chemical Genomics Center [NCGC]
U.S. Environmental Protection Agency [EPA]
National Institutes of Environmental Health Sciences [NIEHS]
National Toxicology Program [NTP]
Cell-based models are critical for drug discovery. Determining the natural cytotoxic effects resulting from test compounds is an essential research activity. A CellTox Green Cytotoxicity Assay to monitor cytotoxicity in real time of continues cell culture during 40 hours of the compound treatment was used to screen Tox21 10K library compounds in HepG2 cells. CellTox Green Cytotoxicity Assay is a nonlytic, homogeneous, biofluorescent method to measure cytotoxicity in cell culture after experimental manipulation. The assay system uses a proprietary asymmetric cyanine dye that is excluded from viable cells but preferentially stains the dead cell's DNA. […] Viable cells produce no appreciable increases in fluorescence. Therefore, the fluorescence signal produced by the binding interaction with dead cell DNA is proportional to cytotoxicity.
The mixture of HepG2 cell suspension and reagents were dispensed at 600cells/6 ul/well in 1536-well tissue culture treated black solid bottom plates using a Multidrop dispenser. After the assay plates were incubated at a 37 C/5% CO2 incubator for 5 hours, 23 nL of compounds dissolved in DMSO, positive and negative controls was transferred to the assay plate by a pintool work station. The plates were incubated at 37 C for 40 hours. The fluorescence intensity were measured at 0h, 8h, 16h, 24h, 32h and 40h time points using ViewLux plate reader during compound treatment.

SMILES | Potency
CC(C)COC(=O)c1ccccc1O | inactive
CCCC=O | inactive
O=C(O)c1ccc[n+]([O-])c1 | inactive
CCc1cc(S(=O)(=O)O)c2cc(C(C)C)cccc1-2 | inactive
C=CCOc1nc(OCC=C)nc(OCC=C)n1 | inactive
Cc1ccc(Nc2ccc(O)c3c2C(=O)c2ccccc2C3=O)cc1 | inactive
CSc1nc(NC2CC2)nc(NC(C)(C)C)n1 | inactive
CC(C)(O)Cc1ccccc1 | inactive
CCCCCCCCCCCCCCCCCC(=O)OCCCCCCCCCCCCCC(C)C | inactive
CCCOc1ccccc1-c1nc2n[nH]nc2c(=O)[nH]1 | inactive
COc1ccc(N=[N+]([O-])c2ccc(OC)cc2)cc1 | inactive
C=C(C)C(=O)OCCC(C)OC(=O)C(=C)C (stereo not given) | inactive
NC1CCN(c2cccc(Cl)n2)CC1 | inactive
O=Cc1ccccc1[N+](=O)[O-] | inactive
O=S(=O)(c1cccc2cnccc12)N1CCCNCC1 | inactive
C#CC(O)CCCCC (stereo not given) | inactive
CC1=CCC2C(C1)C2(C)C (stereo not given) | inactive
COc1cccc(OC)c1 | inactive
OCC(CO)(CO)COCC(CO)(CO)CO | inactive
c1ccc(CCCc2ccccn2)cc1 | inactive

SMILES | Potency
Oc1cc(O)c2c(c1)O[C@H](c1ccc(O)c(O)c1)[C@H](O)C2 | inactive
CCCc1ccccc1O | inactive
CC(=O)CCc1ccc(O)cc1 | inactive
O=[N+]([O-])c1ccc(Oc2ccc([N+](=O)[O-])cc2)cc1 | inactive
COc1cc(CCC(C)=O)ccc1O | inactive
COc1ccc(NC(C)=O)cc1 | inactive
CC(C)COC(=O)C(C)C | inactive
Cc1cc(C)c(NC(=O)CN(CC(=O)O)CC(=O)O)c(C)c1Br | inactive
[O-][N+](=Nc1ccccc1)c1ccccc1 | inactive
C[C@H](O)C(=O)Nc1c(I)c(C(=O)NC(CO)CO)c(I)c(C(=O)NC(CO)CO)c1I | inactive
COCCOC(=O)CC#N | inactive
Cc1c(F)cc2c(=O)c(C(=O)O)cn3c2c1CCC3C (stereo not given) | inactive
CN1[C@@H]2CC[C@H]1CC(NC(=O)n1c(=O)[nH]c3ccccc31)C2 (stereo not given in full) | inactive
CC/C=C\C#N | inactive
CCn1c(=O)c2c(nc(/C=C/c3ccc(OC)c(OC)c3)n2C)n(CC)c1=O | inactive
COC(C(=O)O)c1ccccc1 (stereo not given) | inactive
CCCCN(CCO)CCO | inactive
CCCCCCOC(=O)c1ccccc1O | inactive
CC(C)c1cccc(O)c1 | inactive
COC[C@H](c1ccc(C(F)(F)F)cc1)N1CCN(C2(C)CCN(C(=O)c3c(C)ncnc3C)CC2)C[C@H]1C | inactive
